Screening data deposited in PubChem BioAssay by Broad Institute.
Pf_Dd2_growth – P. falciparum Dd2 growth inhibition. activity change, % at 10 µM. 94,000 tested, 2.3% active. SYBR Green, 72 h; stronger effect = lower value; in the data active means activity change below about -80%; inconclusive means no clear call, values can overlap the other calls
T_cruzi_growth-1 – T. cruzi proliferation inhibition; inhibition, % at 8.34 µM; AID 624255; 77,000 tested, 5.9% active; T. cruzi beta-gal in NIH3T3, GalScreen luminescence, 90 h;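 active means mean inhibition above about 93%, with at least 55% of replicates each passing it, limit read from the data, passing the limit was not always enough; inconclusive means only one of those two conditions holds; inactive means neither condition holds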
C_diff_HTS – C. difficile growth inhibition. growth activity, negative = inhibition, % at 16 µg/mL (by protocol). 86,000 tested, 0.25% active. AID 1259249. Clostridium difficile clinical isolate growth, OD600, 24 h; stronger effect = lower value;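 active means mean growth activity at or below -80% and every replicate also at or below -80%; inconclusive means mean at or below -80% but some replicate above -80%; inactive means mean growth activity above -80%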;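 further: 0% = DMSO wells and -100% = levofloxacin 16 µg/mL wells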
T_cruzi_growth-2 – Trypanosoma cruzi proliferation inhibition; AID 651739; inhibition, % at 8.35 µM; T. cruzi beta-gal in NIH3T3, GalScreen luminescence, 90 h; 5,600 tested, 72% active; shares compounds with T_cruzi_growth-1;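 active means mean replicate inhibition above about 95% and at least 55% of replicates individually reaching it, limit read from the data; inconclusive means only one of the two criteria is met; inactive means neither criterion is met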
T_cruzi_growth-3 – Trypanosoma cruzi proliferation inhibition | 5,600 tested, 21% active | inhibition, % at 2.09 µM | shares compounds with T_cruzi_growth-1 | T. cruzi beta-gal in NIH3T3, GalScreen luminescence, 90 h | AID 651740;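 active means mean inhibition above about 95%, with at least 55% of replicates also reaching it, limit read from the data; inconclusive means meets just one of the two conditions; inactive means meets neither condition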;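 further: plate controls were neutral control median for no effect and positive control median for full effect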
3T3_cytotox – cytotoxicity in mouse NIH/3T3 fibroblasts. NIH/3T3 viability, CellTiter-Glo ATP luminescence, 90 h. cytotoxicity (signal decrease), % at 8.35 µM. 5,600 tested, 14% active. shares compounds with T_cruzi_growth-1;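 active means mean signal decrease across replicates above about 35% based on untreated-well scatter, with enough replicates individually passing, limit read from the data; inconclusive means no rule stated though some were filed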;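 further: 0% = median of neutral control wells and 100% = median of positive control wells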
NIH3T3_tox_2 – kills mouse NIH/3T3 fibroblasts; inhibition, % at 24.9 µM; 5,600 tested, 56% active; shares compounds with T_cruzi_growth-1; NIH/3T3 viability, CellTiter-Glo ATP luminescence, 90 h; AID 651744;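 active means mean loss of cell viability signal at or above a set limit, and enough replicates individually reaching it; inconclusive means meets only the mean limit or only the replicate share; inactive means meets neither condition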;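 further: 0% = median of neutral control wells and 100% = median of positive control wells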
* hit, by the source's call; u = inconclusive; x = not tested or not shown; ! = not confirmed by another sample. Most compounds without a hit are left out; they make up all but 6.7% or so of the library.

SMILES Pf_Dd2_growth T_cruzi_growth-1 C_diff_HTS T_cruzi_growth-2 T_cruzi_growth-3 3T3_cytotox NIH3T3_tox_2
CCCC#Cc1ccc2c(c1)O[C@@H](CN(C)Cc1cncnc1)[C@H](C)CN([C@H](C)CO)S2(=O)=O -34 42 2 x x x x
CN(C)c1ccc2c(c1)[C@H]1C[C@H](CC(=O)N3CCc4ccccc4C3)O[C@@H](CO)[C@H]1O2 -58 86 -1 x x x x
CCC(=O)N(C)C[C@H]1Oc2cc(C#CCC(C)C)ccc2S(=O)(=O)N([C@@H](C)CO)C[C@@H]1C -23 87 -14 x x x x
CO[C@@H]1CN(C)C(=O)c2ccc(NC(=O)Nc3ccccc3F)cc2OC[C@@H](C)N(Cc2ccccc2F)C[C@H]1C -90* 117* x 106* 111* -3 -1
CN(C)C(=O)c1ccc(-c2ccc([C@@H]3[C@H](CO)N4CCCCN(C(=O)C5CCCC5)C[C@@H]34)cc2)cc1 -29 100* -6 87 86 8 15
COc1ccc(CN(C)C[C@H]2OCCCC[C@@H](C)Oc3ccc(NS(=O)(=O)c4ccc(Cl)cc4)cc3C(=O)N([C@H](C)CO)C[C@@H]2C)cc1 -31 44 2 x x x x
C[C@H](CO)N1C[C@H](C)[C@@H](CN(C)C)Oc2cc(-c3cccc(F)c3)ccc2S1(=O)=O x -18 -4 x x x x
C[C@H](CO)N1C[C@H](C)[C@@H](CN(C)C(=O)c2ccc3ccn(C)c3c2)OCc2cnnn2CCCC1=O 8 117*! -4 -20 -12 -6 2
CN1C(=O)c2cc(NC(=O)c3ccc(F)c(F)c3)ccc2OC[C@H]2O[C@@H](CC(=O)N[C@@H]3CCN(Cc4ccccc4)C3)CC[C@H]21 x 110* 4 116* 86 1 27*
CCC(=O)N1[C@@H](CO)[C@@H](c2ccc(-c3cccnc3)cc2)[C@@H]1CN(CC)C(C)=O 31 98* 9 -4 18 -3 13
O=C(C[C@@H]1CC[C@@H](NS(=O)(=O)c2ccccc2)[C@@H](CO)O1)NCc1ccncn1 17 -28 2 x x x x
C[C@H](CO)N1C[C@H](C)[C@H](CN(C)Cc2ccccc2)OCCCC[C@H](C)Oc2ccc(NC(=O)Nc3cccc4ccccc34)cc2C1=O 9 117* 47 92 63 7 93*
C[C@H](CO)N1C[C@H](C)[C@@H](CN(C)C(=O)Nc2ccc3c(c2)OCO3)OCCCC[C@H](C)Oc2ccc(NC(=O)Nc3ccc(C(F)(F)F)cc3)cc2C1=O -57 91 8 x x x x
CN(C)C(=O)c1ccc(-c2ccc([C@H]3[C@H](CO)N4CCCCN(C(=O)C5CCC5)C[C@@H]34)cc2)cc1 -27 100* -9 95* 90 7 42*
CCCC#Cc1ccc([C@@H]2[C@@H](CO)N3CCCCN(S(=O)(=O)c4ccccc4C)C[C@@H]23)cc1 -32 116* 0 98* 79 17 102*
C[C@@H]1CN([C@@H](C)CO)C(=O)c2c(c3ccccc3n2C)-c2ccccc2CO[C@H]1CN(C)S(=O)(=O)c1ccc([N+](=O)[O-])cc1 -76 x -28 x x x x
C[C@H](CO)N1C[C@H](C)[C@@H](CN(C)C(=O)Cc2ccccc2)OCCCC[C@H](C)Oc2ccc(NS(C)(=O)=O)cc2C1=O 26 65 -6 x x x x
O=C(Cc1ccccc1)N1CC(=O)N2[C@H](C1)[C@@H](c1ccc(-c3ccccc3)cc1)[C@@H]2CO -27 x -4 x x x x
O=C(C[C@H]1CC[C@@H]2[C@H](COC[C@H](O)CN2C(=O)c2ccccn2)O1)N1CCN(c2ccccc2)CC1 4 34 x x x x x
Cc1noc(C)c1S(=O)(=O)Nc1ccc2c(c1)CC(=O)N([C@H](C)CO)C[C@H](C)[C@@H](CN(C)C)O2 21 -19 4 x x x x
CN1C(=O)c2cc(NC(=O)c3ccc(F)c(F)c3)ccc2OC[C@H]2O[C@@H](CC(=O)N[C@@H]3CCN(Cc4ccccc4)C3)CC[C@@H]21 x 98* 30 61 74 -2 7
C[C@@H]1CCCCO[C@@H](CN(C)S(=O)(=O)c2ccc(F)cc2)[C@H](C)CN([C@@H](C)CO)C(=O)c2cc(NC(=O)CCC(F)(F)F)ccc2O1 x 5 0 x x x x
C[C@@H]1CN([C@H](C)CO)S(=O)(=O)c2ccc(-c3ccncc3)cc2O[C@@H]1CN(C)C 16 19 2 x x x x
COc1ccc(C#Cc2ccc3c(c2)[C@@H]2[C@@H](CCN2C(C)=O)[C@@H](CO)N3)cc1 -5 23 -15 x x x x
C[C@@H]1CN([C@@H](C)CO)C(=O)c2cc(NC(=O)Nc3ccc(C(F)(F)F)cc3)ccc2O[C@H]1CN(C)Cc1ccc(C(F)(F)F)cc1 42 3 15 x x x x
SMILES Pf_Dd2_growth T_cruzi_growth-1 C_diff_HTS T_cruzi_growth-2 T_cruzi_growth-3 3T3_cytotox NIH3T3_tox_2
O=C(C[C@H]1C[C@@H]2c3cc(NC(=O)NC4CCCCC4)ccc3O[C@@H]2[C@@H](CO)O1)NCc1ccccc1 -22 15 x x x x x
CCCNC(=O)C[C@H]1C[C@@H]2c3cc(NC(=O)Nc4ccc(OC)cc4)ccc3O[C@@H]2[C@@H](CO)O1 7 41 -2 x x x x
C[C@@H]1CN([C@@H](C)CO)C(=O)c2cc(N(C)C)ccc2O[C@@H](C)CCCCO[C@@H]1CN(C)Cc1ccc(C(F)(F)F)cc1 -21 74 22 x x x x
C[C@@H]1CCCCO[C@H](CN(C)C(=O)Nc2cccc3ccccc23)[C@H](C)CN([C@H](C)CO)C(=O)c2cc(NS(=O)(=O)c3ccc(F)cc3)ccc2O1 -84* 105* 2 106* 73 9 5
C[C@@H]1CN([C@@H](C)CO)C(=O)c2cc(NC(=O)C3CCCCC3)ccc2O[C@@H](C)CCCCO[C@H]1CN(C)C(=O)Nc1ccccc1 -7 39 -2 x x x x
C[C@H]1CN([C@@H](C)CO)S(=O)(=O)c2ccc(-c3cncnc3)cc2O[C@H]1CN(C)Cc1cncnc1 37 21 1 x x x x
C[C@H]1CN([C@@H](C)CO)C(=O)CCCn2cc(nn2)CO[C@@H]1CN(C)Cc1cccc(O)c1 0 15 x x x x x
C[C@@H]1CN([C@@H](C)CO)C(=O)c2cc(NS(=O)(=O)c3ccc(F)cc3)ccc2O[C@@H](C)CCCCO[C@@H]1CN(C)C(=O)Nc1cccc2ccccc12 -86* 101* -1 104* 55 21 18
C[C@H]1CN([C@@H](C)CO)C(=O)c2cc(NS(=O)(=O)c3ccc(F)cc3)ccc2O[C@H]1CN(C)Cc1ccc(Cl)c(Cl)c1 -8 63 31 x x x x
C[C@@H]1CN([C@H](C)CO)C(=O)Cc2cc(NC(=O)c3ccncc3)ccc2O[C@@H]1CN(C)Cc1ccc(C(=O)Nc2ccccc2N)cc1 -75 x 6 x x x x
COc1ccc2c3c([nH]c2c1)[C@@H](CO)N(Cc1ccccc1)CC31CN(C(=O)NC(C)C)C1 -49 x 0 x x x x
